Screening results (PubChem)
Only some compounds are listed: those with a hit (about 19% of all), similar ones and a draw of the others.
TDP1 inh: blocks human tyrosyl-DNA phosphodiesterase 1; Q9NUW8; recombinant TDP1, AlphaScreen DNA substrate cleavage; Potency, µM (series often up to 130 µM), most hits filed as inhibitors; actives 0.28% (n = 350,000); AID 485290; further: nearly all actives have a fitted effect of over 40% in size
Target sequence (Q9NUW8 whole entry, looked up): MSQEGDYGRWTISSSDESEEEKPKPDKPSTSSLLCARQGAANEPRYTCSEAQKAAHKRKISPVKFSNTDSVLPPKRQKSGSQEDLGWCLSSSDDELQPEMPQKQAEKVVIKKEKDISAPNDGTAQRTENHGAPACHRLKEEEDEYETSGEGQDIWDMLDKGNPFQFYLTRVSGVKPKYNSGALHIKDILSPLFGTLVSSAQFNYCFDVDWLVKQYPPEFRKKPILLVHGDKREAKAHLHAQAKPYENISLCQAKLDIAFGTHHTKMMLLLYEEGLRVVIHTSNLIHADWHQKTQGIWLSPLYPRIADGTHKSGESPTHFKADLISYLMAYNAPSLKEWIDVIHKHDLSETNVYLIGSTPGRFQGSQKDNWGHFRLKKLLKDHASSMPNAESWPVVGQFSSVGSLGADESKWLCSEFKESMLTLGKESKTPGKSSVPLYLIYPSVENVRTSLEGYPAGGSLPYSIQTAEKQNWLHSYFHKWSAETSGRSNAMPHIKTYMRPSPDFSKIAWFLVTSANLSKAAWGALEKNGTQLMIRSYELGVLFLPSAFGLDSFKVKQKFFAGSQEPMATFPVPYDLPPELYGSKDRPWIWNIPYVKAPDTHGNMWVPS
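AlphaScreen read-out: signal falls as enzyme removes the 3' tyrosine-FITC from a 5'-biotinylated DNA oligo (15 nM, 5 min, RT). Enzyme was E. coli-made recombinant Tdp1 at 1 nM, exposed to compound for 15 min beforehand; beads 10 ug/ml, 10 min.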
HepG2 tox: counter-screen for TGF-b inhibitors: cytotoxicity in HepG2 cells | HepG2 CAGA-GFP viability, ATP luminescence, 18 h | Potency, µM (series often up to 46.1 µM), most hits filed as cytotoxic | actives 0.76% (n = 410,000)
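CellTiter-Glo luminescence gave cytotoxicity after 18 hours at 37 degrees C. The cells were HepG2 CAGA-GFP in 1% FBS DMEM, stimulated with 500 pg/mL TGF-beta after compound addition. %Activity was normalised to no-cell wells (complete cell-killing) and DMSO (no toxicity), and curves were fitted and classified.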
DT40 TDP1 no CPT: qHTS for Inhibitors of human tyrosyl-DNA phosphodiesterase 1 (TDP1): qHTS in cells in absence of CPT; Potency, µM (top dose mostly 46.2 µM), hits mostly inhibitors; DT40 Tdp1-/- hTDP1 cells, no CPT, ATP luminescence, 48 h; actives 15% (n = 420,000); further: nearly all actives have a fitted effect of over 55% in size
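Chicken DT40 Tdp1-/- cells complemented with human TDP1, screened without camptothecin (DMSO vehicle only), 400 cells/well. Compounds pin-transferred, cells incubated at 37 °C for at least 48 hr. Growth read as ATP-dependent luminescence (CellTiter-Glo, 30 min at RT).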
TGFb inhibitor: TGF-b pathway inhibition. HepG2 CAGA-GFP TGF-b/SMAD3 reporter, GFP fluorescence, 18 h; TGF-beta stimulated, 500 pg/mL final. Potency, µM (series often up to 46.1 µM), most hits filed as inhibitors. actives 1.2% (n = 410,000). AID 588855; further: nearly all actives have a fitted effect of over 65% in size
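GFP signal (ex488/em500-530) from TGF-beta-stimulated HEPG2 CAGA-GFP cells, 500 pg/mL final, 18 h at 37 degrees C in DMEM plus 1% FBS, normalized to unstimulated and DMSO-stimulated controls.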
IL-1B inflam inh: inflammasome signaling inhibition, IL-1 beta readout. activity change, % at 57.5 µM. actives 4.7% (n = 360,000). THP-1 LPS/ATP IL-1B secretion, AlphaLISA, 16 h; stronger effect = lower value. AID 743279; in the data active means activity change below about -50%; inconclusive means mostly about -30% to -49%
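THP-1 cells pretreated 1 hr with compounds (up to 57.5 uM final), then stimulated with LPS (250 ng/mL final) plus ATP (1.25 mM final); secreted IL-1B measured by AlphaLISA after 16 hr, decreased signal indicating inhibition.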
DT40 TDP1 CPT: DT40-hTDP1 cell growth loss with CPT; chicken DT40 Tdp1-/-;hTDP1 cells + 20 nM CPT, ATP luminescence, 48 h; Potency, µM (series often up to 46.2 µM), usual class: inhibitors; actives 12% (n = 420,000); further: nearly all actives have a fitted effect of over 55% in size
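Cell growth measured by CellTiter-Glo luminescence after a minimum 48 h, 37 C compound exposure with 20 nM CPT in Tdp1-knockout DT40 cells stably expressing hTDP1, seeded 400/well; qHTS titration format.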
Hits are given with their value; [ ] = another dose, or the depositor's remark. Unless noted, the call rests on the fitted dose curve; in most records, active means well fitted curve in the direction sought with a large enough effect; inconclusive means small, poorly fitted or top-dose-only effect, or another doubt; inactive means no such curve, though single readings can be large; an effect the other way counts as inactive or inconclusive.

Results for Cc1ccc(OCc2nc3ccccc3n2CC(C)C)cc1 ?
HepG2 tox: inactive; DT40 TDP1 no CPT: 23µM; TGFb inhibitor: inactive; DT40 TDP1 CPT: inconclusive

What do the screens show for `CCOC(=O)C1(Cc2cccc(OC)c2)CCN(Cc2cccnc2)CC1`?
TDP1 inh: inactive; HepG2 tox: inactive; DT40 TDP1 no CPT: 29µM; TGFb inhibitor: inactive; IL-1B inflam inh: inactive; DT40 TDP1 CPT: inconclusive

How did C/C(Cn1nnc([N+](=O)[O-])n1)=N\NC(=O)c1ccccc1Cl do in these assays?
TDP1 inh: inactive; HepG2 tox: inactive; DT40 TDP1 no CPT: inconclusive; TGFb inhibitor: inconclusive; IL-1B inflam inh: inactive; DT40 TDP1 CPT: 23µM

What do the screens show for `O=C(CCCCCNc1nc(=S)[nH]c2ccccc12)N1CCN(c2ccccn2)CC1`?
TDP1 inh: inactive

How did CCCCNC(=O)C1(C)CCCCN1C(=O)c1ccno1 (centres undefined) do in these assays?
HepG2 tox: inactive; DT40 TDP1 no CPT: inactive; TGFb inhibitor: inactive; IL-1B inflam inh: inactive; DT40 TDP1 CPT: inactive

How did Clc1ccccc1-c1nc2ccccc2c2nc3ccccc3n12 do in these assays?
TDP1 inh: inactive; HepG2 tox: inactive; DT40 TDP1 no CPT: 13µM; TGFb inhibitor: inactive; IL-1B inflam inh: inactive; DT40 TDP1 CPT: inconclusive

What do the screens show for `Cc1ccc(NC(=O)C2CCN(c3cnccn3)CC2)cc1C`?
TDP1 inh: inactive; HepG2 tox: inactive; DT40 TDP1 no CPT: inactive; TGFb inhibitor: inactive; IL-1B inflam inh: inactive; DT40 TDP1 CPT: inactive

How did Cc1cc(C)c(NC(=O)Cn2nnc(C(=O)Nc3ccc(F)cc3F)c2N)c(C)c1 do in these assays?
TDP1 inh: inactive; HepG2 tox: inactive; DT40 TDP1 no CPT: inactive; TGFb inhibitor: inactive; IL-1B inflam inh: inactive; DT40 TDP1 CPT: inactive

How did Cc1ccc(N(Cc2cccs2)C(=O)c2ccccc2[N+](=O)[O-])cc1 do in these assays?
TDP1 inh: inactive; HepG2 tox: inactive; DT40 TDP1 no CPT: 9.2µM; TGFb inhibitor: inconclusive; DT40 TDP1 CPT: 15µM

How did CC1(C)CC(=O)c2cc(C(=O)NCCc3ccccc3)c(=O)[nH]c2C1 do in these assays?
HepG2 tox: inactive; DT40 TDP1 no CPT: inactive; TGFb inhibitor: inactive; DT40 TDP1 CPT: inactive

Results for CN(C)CCCNC(=O)C[C@H]1C[C@H](C(=O)N2CCCCC2)[C@@]2(C)c3[nH]c4ccc(Cl)cc4c3CCN2C1=O ?
TDP1 inh: inactive; HepG2 tox: inactive; DT40 TDP1 no CPT: inconclusive; TGFb inhibitor: inactive; IL-1B inflam inh: inactive; DT40 TDP1 CPT: inconclusive

What do the screens show for `COc1cccc(CNC(=O)c2oc3ccc4c(c3c2C)C(=O)CC(C)(C)O4)c1OC`?
TDP1 inh: inactive; HepG2 tox: inactive; DT40 TDP1 no CPT: 16.4µM; DT40 TDP1 CPT: inconclusive

What do the screens show for `Cn1c(=O)n(CCCOc2ccc(Cl)cc2)c2ccccc21`?
TDP1 inh: inactive; HepG2 tox: inactive; DT40 TDP1 no CPT: 18µM; TGFb inhibitor: inactive; IL-1B inflam inh: inactive; DT40 TDP1 CPT: 15µM

How did Cc1ccccc1C(=O)N[C@H](C(=O)OCC(=O)NC1CC1)C(C)C do in these assays?
TDP1 inh: inactive; HepG2 tox: inactive; DT40 TDP1 no CPT: inactive; TGFb inhibitor: inactive; IL-1B inflam inh: inactive; DT40 TDP1 CPT: inactive

How did Cc1cccc(N(C)c2nc3ccc(C)cc3n3cnnc23)c1 do in these assays?
TDP1 inh: inactive; HepG2 tox: inactive; DT40 TDP1 no CPT: 16µM; TGFb inhibitor: inconclusive; DT40 TDP1 CPT: inconclusive

What do the screens show for `CC(C)c1ccc(N2C(=O)CC(Sc3nc4ccccc4o3)C2=O)cc1` (centres undefined)?
TDP1 inh: inactive; HepG2 tox: inactive; DT40 TDP1 no CPT: 5.8µM; TGFb inhibitor: inactive; IL-1B inflam inh: inactive; DT40 TDP1 CPT: 4.6µM
